CHRM1 agonist – activates human CHRM1 receptor. 360,000 tested, 0.33% active. AID 588814. activation, % at 3 µM. CHO-K1 hM1, Fluo-8 calcium fluorescence, agonist mode; 0% DMSO, 100% acetylcholine EC100. P11229;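 active = activation above the run's mean compound activation plus 3 SD, cut at about 16% in these data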;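 note: peak over basal fluorescence ratio within a 140 s kinetic read after compound addition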
Target sequence (P11229 whole entry, looked up): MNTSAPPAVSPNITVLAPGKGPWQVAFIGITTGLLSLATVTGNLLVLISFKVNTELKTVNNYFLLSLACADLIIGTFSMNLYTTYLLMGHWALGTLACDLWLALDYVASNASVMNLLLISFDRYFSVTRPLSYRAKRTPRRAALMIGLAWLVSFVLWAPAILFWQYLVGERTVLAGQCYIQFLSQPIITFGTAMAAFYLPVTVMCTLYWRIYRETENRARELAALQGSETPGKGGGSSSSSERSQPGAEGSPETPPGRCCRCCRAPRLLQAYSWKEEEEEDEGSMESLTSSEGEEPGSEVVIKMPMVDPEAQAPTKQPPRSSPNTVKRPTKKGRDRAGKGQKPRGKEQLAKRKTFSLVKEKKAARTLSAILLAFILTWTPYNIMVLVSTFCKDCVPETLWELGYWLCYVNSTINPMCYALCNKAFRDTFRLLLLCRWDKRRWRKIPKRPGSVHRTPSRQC
CHO-K1 Ca ag – counter-screen for M1 agonists: effect in parental CHO-K1 cells; Fluo-8 calcium fluorescence; scaled to maximal ATP response, vehicle zero; activation, % at 3 µM; 360,000 tested, 0.48% active; in the data active = activation above about 15%;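 note: untransfected CHO-K1 host cells lacking M1 receptor as counterscreen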
CHO-K1 Ca PAM – counter-screen for M1 PAMs: effect in parental CHO-K1 cells; activation, % at 3 µM; ATP EC20, Fluo-8 calcium fluorescence; 0% at ATP EC20, 100% at ATP max; 360,000 tested, 0.02% active;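 active = activation above the run cutoff, the mean activation of all test compounds plus 3 SD, cut at about 40% in these data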;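 note: peak over basal fluorescence ratio in a 140 s read after ATP addition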
CHRM1 PAM – potentiates human M1 receptor response to acetylcholine | CHO-K1 hM1, Fluo-8 calcium fluorescence, ACh EC20; 0% = ACh EC20, 100% = maximal ACh | activation, % at 3 µM | 360,000 tested, 0.088% active; in the data active = activation above about 19%, passing the limit was not always enough
CHO-K1 Ca antag – counter-screen for M1 antagonists: effect in parental CHO-K1 cells. ATP-induced calcium, Fluo-8 fluorescence. 360,000 tested, 0.6% active. inhibition, % at 3 µM;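 active = inhibition above a per-plate cutoff, the plate's mean sample inhibition plus 3 SD, cut at about 24% in these data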;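 note: 0% = DMSO plus EC80 ATP and 100% = DMSO alone without ATP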
CHRM1 antagonist – blocks human M1 muscarinic receptor | CHO-K1 hM1, Fluo-8 calcium fluorescence, ACh EC80 antagonist | AID 588852 | P11229 | 360,000 tested, 1.3% active | inhibition, % at 3 µM;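 active = percent inhibition above its own plate's cutoff, namely the mean of that plate's compound wells plus 3 SD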;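 note: peak over basal fluorescence ratio during 140 s after agonist addition; 0% = ACh EC80 plus DMSO and 100% = DMSO alone without agonist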
* hit, by the source's call; . = not tested or not shown. This is a sample that favours compounds with a hit; in the whole collection about 2.4% have one here.

SMILES	CHRM1 agonist	CHO-K1 Ca ag	CHO-K1 Ca PAM	CHRM1 PAM	CHO-K1 Ca antag	CHRM1 antagonist
COc1ccccc1N1CCN(CC(=O)NCC2CCCO2)CC1 (stereo not drawn)	0	0	-9	11	27*	-3
C/C=C/COC(=O)C1=C(C)NC(=O)NC1c1ccc2c(c1)OCO2 (stereo not drawn)	-4	1	-6	1	25*	4
CCCCn1cc(C(=O)c2cc(Br)ccc2O)cc(C#N)c1=O	3	8	2	-10	24*	25
CCCN1C(=O)/C(=C/c2c(N3CCNC(=O)C3CC(=O)OCC)nc3c(C)cccn3c2=O)SC1=S (stereo not drawn)	13	10	-5	-17	10	39*
Cc1ccc(C)c(OCCC(=O)OCC(=O)NCCNC(=O)COC(=O)CCOc2cc(C)ccc2C)c1	3	15	-16	-18	27*	47*
CN(Cc1ccccc1)C(=O)CN1CCN(C(c2ccccc2)c2ccccc2)CC1	1	1	12	-20	-6	86*
Cc1nn(C(C)C(=O)NCc2ccco2)c(C)c1[N+](=O)[O-] (stereo not drawn)	2	19*	15	10	-1	-11
CC(C)Cc1cc(C(C)(C)C)ccc1OC(=S)N(C)C	-2	0	13	5	-11	-9
O=C(NCc1ccncc1)C(=O)N/N=C/c1cccnc1	-6	0	-1	17	-22	-20
NC(=O)c1cc2cc(Cl)ccc2o/c1=N/NC(=O)c1cccs1	-3	2	15	5	-20	-2
N#C/C(=C\c1ccco1)C(=O)NCC1CCCO1 (stereo not drawn)	-4	0	8	4	-8	-4
CC(=O)c1ccc(NC(=S)NCc2ccc(Cl)cc2Cl)cc1	5	16*	-12	-8	16	20
CCOC(=O)C1CCCN(Cc2cn[nH]c2-c2ccc(F)cc2F)C1 (stereo not drawn)	8	18*	8	4	4	-1
Cc1cc(C)n(CC(=O)N2c3ccccc3Sc3ccc(C(F)(F)F)cc32)n1	-10	0	4	-27	5	62*
C[C@@H]1CN([C@H](C)CO)S(=O)(=O)c2ccc(C#Cc3ccccc3F)cc2O[C@H]1CN(C)C(=O)c1ccc2c(c1)OCO2	5	6	10	-11	4	27*
CC(=O)O/N=C1\C(=O)N(Cc2ccc(C)cc2)c2ccccc21	24*	1	17	10	5	-6
CCOc1ccc(NS(=O)(=O)c2ccc(C(=O)NCC(c3ccco3)N(C)C)cc2)cc1 (stereo not drawn)	9	11	-12	-10	10	5
CCOC(=O)C1CCCN(Cc2ccc(OCC)cc2)C1 (stereo not drawn)	31*	4	19	-9	-5	2
O=C(NNC(=S)NCCc1ccccc1)c1ccc(Br)s1	-8	5	10	8	14	2
O=C(Cc1csc(NC(=O)Nc2cccc(Cl)c2)n1)NC1CCCC1	6	16*	-3	1	8	4
COc1ccc(NC(=S)NCCSc2ccc(Cl)cc2)c(OC)c1	6	0	-2	14	24*	-20
Cc1ccc(S(=O)(=O)N2CCCCC2)cc1C(=O)NCc1ccc(S(N)(=O)=O)cc1	-2	0	-2	5	4	-5
CC(=O)c1c(C)[nH]c(C(=O)CN2C(=O)NC(C)(c3ccc(C)cc3)C2=O)c1C (stereo not drawn)	27*	14	29	4	-10	9
Cc1cc(=O)nc2c3ccccc3n(CC(=O)NC(C)c3ccc4c(c3)OCCO4)n12 (stereo not drawn)	1	2	3	-3	-12	-3
COc1ccc(NS(=O)(=O)c2cccc(C(=O)NCC(c3ccccc3)N(C)C)c2)cc1 (stereo not drawn)	2	3	6	-9	3	19
SMILES	CHRM1 agonist	CHO-K1 Ca ag	CHO-K1 Ca PAM	CHRM1 PAM	CHO-K1 Ca antag	CHRM1 antagonist
COc1ccc(CCNC(=O)CC(=O)N/N=C\c2ccc(OCC(N)=O)cc2)cc1OC	0	0	-4	-1	1	-3
CCCOc1ccc(-c2c(C(=O)N/N=C/c3ccc(OCC)cc3)nnn2-c2nonc2N)cc1	-5	-1	-12	-5	26*	7
COc1ccc(CCN2CC(C(=O)OCC(=O)NC(C)c3cccc(Cl)c3)CC2=O)cc1OC (stereo not drawn)	-4	0	-6	5	1	-10
O=C(NCCN1CCC(n2c(=O)[nH]c3ccccc32)CC1)C(c1ccccc1)c1ccccc1	.	1	15	.	-10	.
Clc1ncnc2c1oc1ccccc12	-3	1	21	5	-19	-9
O=S1(=O)CC(N2CCSCC2)CN1Cc1cn(Cc2ccc(C(F)(F)F)cc2)nn1 (stereo not drawn)	.	2	9	.	-18	.
Cc1ccc(Nc2nc(-c3c(C)nc4ccccn34)cs2)cc1	-5	4	-8	-11	5	23*
CN1CCN(S(=O)(=O)c2ccc(NC(=O)c3cccc(S(=O)(=O)N4CCCC4)c3)cc2)CC1	-5	0	-6	-23	2	98*
C/C=C/C(=O)Nc1cccc(C2=NOC3(C2)C[C@@H](C(N)=O)N(C(=O)/C(C)=C/C)C3)c1 (stereo partly drawn)	-3	0	-9	-5	1	12
Cc1nc2nc(SCC(=O)NCCCN3CCCCCC3)nn2c(C)c1Cc1ccccc1Cl	-5	0	10	-24	0	100*
Cc1ccc(C)c(N(CC(=O)N2CCCC2)S(C)(=O)=O)c1	-3	0	-6	-1	2	-1
COCc1ccc(C(=O)N(C)CC2CCCN(CCc3ccc(Cl)cc3)C2)o1 (stereo not drawn)	-7	2	27	-15	-16	23
CCN(CC)c1ccc2c(Cl)c(Br)c(=O)oc2c1	49*	53*	-7	-17	73*	78*
CCCCC1CC2=C(C(=O)OC(C)(C)O2)C(c2ccc(F)cc2)O1 (stereo not drawn)	-7	-1	-7	-11	-13	-2
Cc1ccc(S(=O)(=O)N2CCOCC2)cc1NC(=O)COc1ccc(C(=O)c2ccccc2)cc1	1	16*	-6	-20	5	37*
CC1CCN(C(C)C(=O)Nc2cc(S(=O)(=O)N3CCCCC3)ccc2Cl)CC1 (stereo not drawn)	-3	0	11	2	-12	-8
CCCCN(CC(=O)Nc1c(C)cccc1CC)C(=O)SCC	-4	0	21	10	-17	-20
CC(NC(=O)Nc1ccc(Cl)cc1)c1ccccc1 (stereo not drawn)	1	29*	5	2	1	-10
COc1cc(C(=O)OCC(=O)Nc2cc(C)on2)c([N+](=O)[O-])cc1OC	-9	3	2	2	5	-9
Cc1cc(NC(=O)CS(=O)(=O)c2cn(Cc3ccc(F)cc3)c3ccccc23)no1	32*	10	2	11	-4	17
OCC[C@@H]1C[C@H](O)[C@@H](O)[C@@]2(OCc3ccc4ccccc4c32)O1	-1	0	-2	1	14	3
CCCC1C2CN(C(C)C)CC=C2C(C#N)=C(N)C1(C#N)C#N (stereo not drawn)	-1	4	6	-20	5	38*

High-throughput results: PubChem BioAssay, The Scripps Research Institute Molecular Screening Center
